Experimental findings from PubChem BioAssay (NCI) are described below.

What all share (test): NCI-60 one-dose screen, 48 h (100 = growth as untreated, 0 = no growth, -100 = all killed)
What all share (details): 10 µM unless noted

In experiment [1] the test system is OVCAR-8 ovarian.
The subject of experiment [2] is OVCAR-5 ovarian.
For experiment [3], the system named is OVCAR-4 ovarian.
Experiment [4] deals with SK-OV-3 ovarian.
Experiment [5] has as its system IGROV1 ovarian.
Experiment [6] relates to OVCAR-3 ovarian.
In experiment [7] the test system is HS 578T breast.
The test system of experiment [8] is NCI/ADR-RES ovarian.
Experiment [9] relates to RPMI-8226 leukemia.

Structures are written as SMILES. Compounds without any hit were thinned out: in the full panel of roughly 83,000, 20% have a hit.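 48-hour exposure, single concentration, 96-well plates; percent growth endpoint where 0 means no net growth. Active: below 10.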 Values without a mark were called inactive. Active and inactive are the calls of the source.

In the case of `OCCN1CCN(CC/C=C2/c3ccccc3Sc3ccc(C(F)(F)F)cc32)CC1`, the growth in experiment [1] was 88.5%; in [2] it was 82.4%; in experiment [3], 66.5%; in [4], 73.1%; in [5], 55.8%; in experiment [6], 80%. Besides, the values for the growth in [7] and in experiment [8] were 67.7% and 76.1%, respectively.

With `NC(N)=Nc1ccc(/C=C2\C=Cc3ccccc32)cc1`, the growth in experiment [1] was 71.7%; in experiment [2] it was 80.7%; in experiment [3], 77.7%; in experiment [4], 78.6%; in experiment [5], 51.2%; in experiment [6] it was 72.9%. In addition, the growth in experiment [7] was 81.3%; in experiment [8], 80.9%.

Consider `COC(=O)c1c[n+]([O-])ccc1OC`, for which the growth is 111% in experiment [9]; 110% in [1]; 117% in [2]; 123% in [3]; 106% in experiment [4]; 107% in experiment [5]. Further, the growth in [6] is 113%; in experiment [7], 109%; in experiment [8], 105%.

On to `O=C(Nc1cccc(Cn2c(=O)[nH]c3ccc(Oc4ncccn4)cc3c2=O)c1)c1cccc(F)c1`, for which the growth is 52.3% in experiment [9]; 78.7% in [1]; 96.1% in [2]; 73.9% in [3]; 83% in experiment [4]; 84.1% in experiment [6]. Further, the results for the growth in experiment [7] and in experiment [8] were 92.8% and 104%, respectively.

Consider `Cc1c(C(N)=O)sc2c1c(=O)n(Cc1ccccc1)c1nnc(S(C)(=O)=O)n21`, for which the growth in experiment [2] was 135%; in experiment [3] it was 64.5%; in [4] it was 103%; in experiment [6], 79.6%; in experiment [7], 87.5%; in [8], 100%.

In the case of `COc1ccc(NC(=O)/C=C(C)/C=C/C=C(C)/C=C/C2=C(C)CCCC2(C)C)cc1`, the growth in [9] was 43.9%; in [1], 37%; in experiment [2], 94.8%; in experiment [3], 80.1%; in experiment [4] it was 86.2%; in experiment [6], 66.5%. Moreover, the growth in [7] is 87.9%; in experiment [8], 80.1%.

In the case of `COc1ccc2c(N)ncc(C#Cc3cc(C(=O)Nc4ccc(CN5CCN(C)CC5)c(C(F)(F)F)c4)cnc3C)c2c1`, the growth in experiment [9] is -45.1% (active); in [1], -34.7% (active); in experiment [3], 0.668% (active); in experiment [4] it was 24.5%; in experiment [5], -71.6% (active); in experiment [6], 11.7%. For the same compound, the growth in experiment [7] is 30%; in experiment [8] it was 16%.

For the compound `CCN(CC)CCNc1ncnc2c1cnn2-c1ccc(Cl)cc1`, the growth in experiment [9] is 96.7%; in experiment [2], 89.6%; in experiment [3], 90.6%; in [4] it was 99.7%; in [6] it was 63.1%; in experiment [7] it was 77.5%. For the same compound, the growth in experiment [8] is 91.4%.

As to `O=C(N/N=C/c1ccccc1Cl)c1cccc2ccccc12`, the growth in [1] was 82.2%; in [2], 104%; in experiment [3], 103%; in [4], 98.6%; in experiment [5], 106%; in experiment [6], 110%. The growth is 95.6% in experiment [7] and 107% in experiment [8].

For `C=CCN(C)C`, the growth was 117% in experiment [9]; 106% in experiment [1]; 109% in [2]; 115% in [3]; 115% in experiment [4]; 118% in experiment [6]. The growth in experiment [7] is 98.1%; in experiment [8] it was 106%.

In the case of `CC(C)C(=O)c1ccc(Cl)s1`, the growth was 102% in experiment [1]; 105% in [2]; 90.5% in experiment [3]; 101% in [4]; 96.2% in experiment [5]; 100% in experiment [7]. The growth in experiment [8] is 104%.

`CC[C@@H](C)/C=C(C)/C=C/C(=O)c1c(O)c(-c2ccc(OC(=O)[C@@]34CC[C@@](C)(C(=O)O3)C4(C)C)cc2)cn(O)c1=O`: the growth in [1] is 20.4%; in experiment [2] it was 55.7%; in experiment [4], 28.3%; in experiment [5], -18.6% (active); in experiment [6] it was 30.1%; in experiment [7], 57.2%. The growth in [8] was 3.91% (active).

As to `COc1cc(N2C(=O)C=CC2=O)ccc1N1C(=O)C=CC1=O`, the growth in [9] was 103%; in experiment [1], 110%; in experiment [2], 103%; in experiment [3] it was 102%; in experiment [4], 110%; in [5], 115%. For the same compound, the growth in experiment [7] was 102%; in experiment [8] it was 106%.

`COc1ccc(C(=O)CN2C(=O)NC(c3ccccc3)(c3ccccc3)C2=O)cc1`: the growth was 95.2% in experiment [1]; 98.7% in [2]; 99.8% in [3]; 102% in [4]; 115% in experiment [5]; 107% in [6]. Moreover, the growth in experiment [7] was 89.3%; in experiment [8] it was 102%.

Take `C[n+]1c2ccccc2c(Nc2ccc(NS(=O)(=O)CCCCN=C(N)N)cc2)c2ccc(N)cc21`: the growth in experiment [9] was 48.6%; in experiment [1] it was 54.4%; in experiment [2], 71.9%; in experiment [3], 72.9%; in experiment [4], 51%; in experiment [5] it was 45.9%. Further, the values for the growth in experiment [7] and in experiment [8] were 34.5% and 97.5%, respectively.

As to `COc1cccc(CNC(=O)c2cccc(C3CC(=O)c4c(cc(OC)c(OC)c4OC)O3)c2)c1` (configuration not stated), the growth in [9] is 32.9%; in experiment [1] it was 67.1%; in experiment [2], 89.1%; in [3] it was 78.3%; in [4], 81.7%; in experiment [6] it was 12.6%. Also, the growth in [7] is 102%; in [8], 41.7%.

On to `COc1cc(C(=O)Nc2ccc(N(C)C)cc2)cc(OC)c1OC`, for which the growth was 97.7% in experiment [9]; 92.2% in [1]; 93.1% in experiment [3]; 85.7% in [4]; 93.7% in experiment [5]; 95.5% in experiment [7]. The growth in experiment [8] was 87.3%.

`CCOC(=O)CNS(=O)(=O)CC(=O)c1ccccc1`: the growth in experiment [9] is 96.1%; in [1] it was 108%; in [2], 101%; in experiment [3], 85.4%; in experiment [4], 105%; in experiment [5], 94.6%. For the same compound, the values for the growth in [6], in experiment [7] and in experiment [8] were 126%, 124% and 102%, respectively.

Turning to `COc1ccc(-c2cc(C#N)c(NNC(C)=O)[nH]2)cc1`, the growth in experiment [9] is 123%; in [1] it was 110%; in [2], 94.7%; in experiment [3], 68.8%; in experiment [4], 179%; in experiment [5] it was 101%. In addition, the values for the growth in experiment [6], in experiment [7] and in [8] were 104%, 107% and 109%, respectively.

`C=C1CCC2C3(C)COC(c4ccccc4)OC3CCC2(C)C1C/C=C1/C(=O)OCC1O` (configuration not stated): the growth is 117% in [2], 66.6% in experiment [3], 59.2% in experiment [5] and 51.5% in experiment [8].

Take `N#Cc1c(N)nc(Nc2nc3ccccc3[nH]2)nc1-c1ccc(Cl)cc1`: the growth was 94.4% in experiment [9]; 102% in experiment [1]; 107% in experiment [2]; 116% in experiment [3]; 88.4% in experiment [4]; 98.7% in experiment [5]. Also, the results for the growth in [6], in experiment [7] and in experiment [8] were 127%, 145% and 107%, respectively.
